# In the library only some 3.4% were active in any assay of this set; here they are far more common.
# Mcl1 Noxa PPI – disrupts binding of human Mcl-1 to Noxa peptide | AID 1022 | 220,000 compounds, 1.5% hits | TR-FRET Mcl-1/Noxa peptide binding, 2 h | Q07820 | inhibition, % at 21.7 µM;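 active = compounds that cut the protein-peptide binding signal by more than 50% relative to plate controls in a single-dose test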;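 note: His-tagged Mcl-1 with rhodamine Noxa BH3 peptide and terbium anti-His antibody; 0% = Mcl-1 plus Noxa peptide wells and 100% = peptide-only wells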
# Target sequence (Q07820 whole entry, looked up): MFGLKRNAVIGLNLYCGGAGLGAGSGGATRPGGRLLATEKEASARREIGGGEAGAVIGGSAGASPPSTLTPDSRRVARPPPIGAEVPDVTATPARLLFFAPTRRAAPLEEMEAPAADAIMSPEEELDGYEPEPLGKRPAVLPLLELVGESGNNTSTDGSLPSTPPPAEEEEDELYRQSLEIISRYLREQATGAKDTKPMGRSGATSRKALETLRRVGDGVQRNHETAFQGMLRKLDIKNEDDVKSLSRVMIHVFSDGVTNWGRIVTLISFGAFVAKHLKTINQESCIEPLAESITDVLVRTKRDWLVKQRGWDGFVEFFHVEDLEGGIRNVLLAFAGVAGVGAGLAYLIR
# Bim-Mcl-1 – human Bim-Mcl-1 interaction inhibition; Q07820; Bead-based flow cytometry, Bim peptide-Mcl-1 binding; inhibition, % at 10 µM; 190,000 compounds, 0.1% hits; in the data active = inhibition above about 40%;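 note: 0% = no compound tracer wells and 100% = peptide blocker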
# Calpain2 inh – blocks pig calpain II enzyme activity. purified calpain II, fluorogenic peptide substrate, 30 min. inhibition, % at 16 µM. 220,000 compounds, 0.37% hits. AID 1236;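 active = inhibition above about 50%, limit read from the data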
# Mcl1 Bid PPI – Mcl-1/Bid interaction inhibition; TR-FRET Mcl-1/Bid-Dy647 peptide binding, 1536-well; inhibition, % at 21.7 µM; 220,000 compounds, 0.97% hits; AID 1021;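 active = compounds that cut the binding signal by more than half at the single screening dose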;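 note: His-tagged Mcl-1 with europium anti-His antibody binding Bid BH3 peptide; 0% = Mcl-1 plus peptide wells and 100% = peptide-only wells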
# 14-3-3 Bad PPI – disrupts binding of bovine 14-3-3 zeta to phospho-Bad peptide; inhibition, % at 21.7 µM; TR-FRET 14-3-3zeta/Dy647-pBad peptide displacement, 1 h; 220,000 compounds, 0.71% hits;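 active = inhibition above about 70%, limit read from the data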;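 note: 0% = full 14-3-3 plus peptide FRET controls and 100% = background without 14-3-3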
# Target sequence (P63103 whole entry, looked up): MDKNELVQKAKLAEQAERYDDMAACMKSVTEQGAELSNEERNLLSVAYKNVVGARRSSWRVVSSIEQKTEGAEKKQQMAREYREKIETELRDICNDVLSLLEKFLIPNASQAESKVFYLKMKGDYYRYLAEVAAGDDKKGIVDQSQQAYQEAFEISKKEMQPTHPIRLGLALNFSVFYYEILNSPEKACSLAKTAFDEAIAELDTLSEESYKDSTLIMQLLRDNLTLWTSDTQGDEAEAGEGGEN
# p47phox inh – blocks human p47phox regulatory protein of NADPH oxidases | AID 1274 | p47phox/p22phox peptide binding, fluorescence polarization, 2 h | 220,000 compounds, 0.53% hits | P14598 | inhibition, % at 24.7 µM;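 active = inhibition above about 30%, limit read from the data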;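 note: 0% = p47phox with labelled peptide and 100% = labelled peptide alone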
# An asterisk follows results filed as active; / = no result given; [ ] = another dose, or the depositor's remark.
SMILES,Mcl1 Noxa PPI,Bim-Mcl-1,Calpain2 inh,Mcl1 Bid PPI,14-3-3 Bad PPI,p47phox inh
CC(=O)Nc1sc(N/N=C\c2ccc(O)cc2)nc1-c1cccs1,104.3*,/,-23.9,-71.2,4.3,-10.4
CCCCc1cn([C@@H](CCCCNC(=O)OC(C)(C)C)C(=O)N2CCN(C(=O)OC(C)(C)C)CC2)nn1,7.2,0.0,35.0,-4.4,13.3,-5.3
O=C(Nc1nnc(-c2cccnc2)o1)c1cccc(Cl)c1,-45.3,-2.0,-12.3,-19.5,-14.8,/
Cc1ccc(C(=O)NC(=S)Nc2nc(-c3cccc([N+](=O)[O-])c3)cs2)c(Cl)c1,8.6,-7.0,30.4,7.1,2.1,19.4
O=C(Nc1ccc(-c2ccc3nncn3n2)cc1)c1ccc(Br)o1,8.1,0.0,-285.8,-53.4,10.1,0.6
COc1ccc(-c2cc3ccccc3oc2=O)cc1NC(=S)NC(=O)c1ccc2c(c1)OCCO2,-47.0,-4.0,-31.5,-3.1,77.4*[fluorescence artefact?],25.1
CCCC(=O)NCCc1cc(OC)c(OC)cc1Br,6.5,1.0,16.5,-14.8,-1.7,5.0
CC(C)Cc1ccc(/C(=N/O)C(=O)O)s1,-3.3,-2.0,-27.7,-28.7,3.3,58.5*
Cc1ccccc1Cn1cc(NC(=O)CSc2nc3c(c(C(F)(F)F)n2)CCc2ccccc2-3)cn1,-8.2,-2.0,-42.7,-15.5,0.1,-13.0
Cc1nc(C)n(CC(O)COc2ccc3c(c2)CCC3)n1 (stereo unspecified),4.3,-4.0,-18.9,91.7*,11.3,-6.5
OCCNc1nc(N2CCN(Cc3ccccc3)CC2)nc2ccccc12,46.2,4.0,-79.6,22.4,80.3*,-16.6
Cc1nn(Cc2ccc(F)cc2)c2sc(C(=O)Nc3ccc(N4CCOCC4)cc3N3CCOCC3)cc12,75.7*,-5.0,-17.9,-61.9,3.6,1.5
Cc1cc(NC(=O)c2ccc3c(c2)C(=O)N(C)C3=O)no1,2.5,3.0,-42.1,-22.6,3.5,-21.8
CN(c1ccccc1)S(=O)(=O)c1cccc(NC(=O)CC(C)(C)C)c1,1.2,-2.0,1.4,-37.9,7.9,-8.7
CC(=O)CC1(OC(C)=O)C(=O)N(C)c2ccccc21 (stereo unspecified),-1.6,0.0,15.3,0.1,9.1,-4.5
CC(C)CNC(=O)c1c(N)n(/N=C/c2ccccn2)c2nc3ccccc3nc12,23.2,-7.0,-39.0,55.9*,23.6,9.2
COc1ccccc1C1C2=C(N=c3s/c(=C/c4cccc(OCC(=O)O)c4)c(=O)n31)c1ccccc1CC2 (stereo unspecified),107.0*,-3.0,-45.3,81.9*,-3.8,-45.2
CCCCNC(=S)NCc1ccc2[nH]c3c(c2c1)CCCC3,10.2,-1.0,63.1*,-40.2,-15.0,-3.3
COc1ccc(/C=c2\s/c(=C\C(=O)C(C)(C)C)[nH]c2=O)cc1O,57.6*,/,11.9,-58.5,2.9,-17.5
CC(C)(C)NC(=O)c1ccccc1-c1nc(-c2ccccc2Cl)no1,-8.6,-1.0,-17.8,-0.8,-5.5,43.1*
CNC(=O)/C(C#N)=C/c1c(N(Cc2ccccc2)Cc2ccccc2)nc2c(C)cccn2c1=O,-2.6,90.0*,19.6,30.4,15.4,-6.4
O=[N+]([O-])c1ccc(C(O)C23CN4CN(CN(C4)C2)C3)cc1 (stereo unspecified),15.8,-2.0,14.5,-3.5,-13.5,-4.4
CCOC(=O)C1CCCCN1Cc1ccccc1C(F)(F)F (stereo unspecified),30.5,18.0,-26.5,40.4,80.3*,4.3
CCCCCOC(=O)CSc1nnc(-c2cc(OC)c(OC)c(OC)c2)o1,6.5,-1.0,-17.1,-3.3,-7.8,31.1*
N=C1/C(=C/c2ccc(-c3cccc(C(=O)O)c3)o2)C(=O)N=C2SC=C(c3ccccc3)N12,108.8*,0.0,14.1,97.9*,93.2*,-73.8
SMILES,Mcl1 Noxa PPI,Bim-Mcl-1,Calpain2 inh,Mcl1 Bid PPI,14-3-3 Bad PPI,p47phox inh
CCOC(=O)c1cc(-c2csc(Nc3c(C)cc(C)cc3C)n2)on1,-16.5,/,-21.7,11.5,-2.3,-4.4
CC(=O)c1ccc(NC(=O)c2ccn(C(=O)OCC(C)C)n2)cc1,-4.8,-2.0,2.5,-9.7,-15.8,-1.2
CCOC(=O)C1CCCN(CC(=O)c2c[nH]c3ccc(C)cc23)C1 (stereo unspecified),10.8,/,-7.6,-16.6,2.1,-15.3
O=C(Cn1c(=O)sc2ccccc21)Nc1ccc(S(=O)(=O)N2CCCC2)cc1,15.0,-3.0,54.0*,34.5,-0.5,-8.9
Cc1cc(N=Cc2c(O)ccc3ccccc23)no1,29.8,-2.0,9.8,-14.9,14.3,-4.0
O=C1c2ccccc2C(=O)N1CCCCCc1nc(-c2ccccc2)no1,17.9,0.0,64.2*,1.3,-3.9,-1.6
O=c1nc(SCc2ccccc2Cl)nc(-c2ccc(Cl)cc2)[nH]1,-25.1,/,50.2*,2.3,-2.5,-8.8
COC(=O)c1cc(NC(=S)NCc2ccc(Cl)cc2)cc(C(=O)OC)c1,15.4,-4.0,35.8,96.6*,-2.5,-10.3
Cc1ccc(NC(=O)CN2C(=O)N/C(=C\c3cccn3-c3cccc(C(=O)O)c3)C2=O)cc1,63.1*,0.0,-28.2,-78.4,68.7,-29.6
COc1ccnc(Oc2ccc(F)cc2)c1C(=O)N/C=N/OCc1ccccc1,10.6,-2.0,2.2,4.0,-5.3,-9.9
NC(=O)CSc1nnc(-c2ccc3c(c2)OCO3)o1,-6.6,0.0,2.5,-28.9,-4.7,-2.1
COc1cc(/C=C2\SC(=S)NC2=O)ccc1OS(=O)(=O)c1ccccc1,79.0*,-13.0,61.7*,-60.1,-7.4,-51.7
CC(C)CNC(=O)CSc1nnc(-c2ccc(Cl)cc2)n1N,0.8,0.0,-6.9,-11.9,-0.4,0.1
O=c1c2c3c(sc2[nH]c(=S)n1Cc1ccco1)CCC3,76.0*,/,-3.8,-49.9,20.6,-13.7
COc1ccccc1C(=O)NNC(=S)NC(=O)c1sc2ccccc2c1Cl,32.6,-10.0,-60.0,20.0,-4.1,3.5
COc1cc(C(=S)N2CCOCC2)ccc1OC(=O)c1cc([N+](=O)[O-])c(C)c([N+](=O)[O-])c1,12.6,-6.0,16.9,-62.4,1.1,-13.1
CC(C)CN(C(=O)COC(=O)c1ccc(-c2ccccc2)cc1)C1CCS(=O)(=O)C1 (stereo unspecified),0.6,-1.0,-8.6,1.8,-2.9,-2.5
O=C(Nc1ccc2c(c1)OCCO2)c1c(F)cccc1F,-7.1,-1.0,-4.2,4.3,2.3,-7.2
COCCNC(C(=O)Nc1ccc([N+](=O)[O-])cc1Br)c1ccccc1 (stereo unspecified),13.0,-3.0,-3.8,-1.7,-10.9,-1.5
O=C(CN1C(=O)C2CCCCN2C(=O)c2ccccc21)Nc1ccc(F)cc1 (stereo unspecified),15.2,0.0,11.6,0.8,-2.9,5.7
Cc1nc(NCc2ccccn2)c2ccccc2n1,-23.5,0.0,15.2,-30.9,70.3*,-11.0
O=[N+]([O-])c1ccc(N/N=C/c2c[nH]c3ccccc23)cc1,/,0.0,11.6,-52.8,-13.1,-88.2

# Screens deposited in PubChem by several laboratories.
